Where “and” joins values, the source holds several entries; their conditions need not be identical. Identical values can stand only once. About 83,000 compounds went through this panel and 20% of them were active in at least one assay; those are over-represented in the sample as a whole.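 The test compound was applied at a single concentration to cells in 96-well plates for 48 hours, and percent growth was recorded.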 A number with no mark means an inactive call. Calls of active or inactive are those of the source.
Each compound was assayed on MDA-MB-468 breast (assay: NCI-60 one-dose screen, 48 h (100 = growth as untreated, 0 = no growth, -100 = all killed)). Conditions: 10 µM unless noted.
Procedure: Growth inhibition of the MDA-MB-468 human Breast tumor cell line is measured as a screen for anti-cancer activity. Cells are grown in 96 well plates and exposed to the test compound for 48 hours. Compounds are tested at a single concentration, which is 10^-5 M for most compounds. The reported endpoint is percent growth (GI% or GIPRCNT), where numbers from 0 - 100% represent growth inhibition, and numbers from -100% - 0 represent cell death. For example, a value of 40 represents 60% growth inhibition. A value of 0 means no net growth occurred over the course of the experiment. A value of -40 indicates 40% of cells at the beginning of the experiment died by the end of the experiment. A value of -100 means all cells are dead at the end of the experiment.
NCI-60 Human Tumor Cell Lines Screen was performed using the standard one-dose NCI protocol, which is described in more detail at https://dtp.cancer.gov/discovery_development/nci-60/default.htm.
Compounds with GIPRCNT values below 10 were considered active. Activity score was based on GIPRCNT using the following formula: […]
Score is 0 for GIPRCNT values of 100 or above, 50 for GIPRCNT values of 0, and 100 for GIPRCNT values of -100.
Compound `C/C(=N/O)c1ccc(NC(=O)CSc2nnc(-c3ccc4nc(-c5ccc(Cl)cc5)[nH]c4c3)o2)cc1` has a growth of 122%.
`C=CC(=O)Nc1ccc(C(=O)/C=C/c2ccc(N(C)C)cc2)c(O)c1` was tested, and the growth was -19.8% (active).
`COc1ccc(NC(=O)Cn2c(/C=C/c3cccc(OC)c3)nc3ccccc3c2=O)cc1` was tested, and the growth was 71.4%.
`Cc1ccc(C(=O)Nc2cc(-n3ccnc3)cc(C(F)(F)F)c2)cc1-n1cc(-c2cnc3cccnn23)nn1` was tested, and the growth was 121%.
`O=C1CCC(N2C(=O)c3cccc(NCCCCCC(=O)N4CCN(c5ccc6nc7c(nc6c5C(F)(F)F)C(=O)c5ncccc5C7=O)CC4)c3C2=O)C(=O)N1` (stereo not given) was tested, and the growth was -49.9% (active).
`Cc1ccc(-c2cc(-c3ccccc3)[nH]c(=O)c2C#N)cc1` gave a growth of 89.4%.
With `c1n[nH]cc1-c1nc2ccc3cn[nH]c3c2c2c1CCCC2` the growth was 78.5%.
`COc1ccc(N=Nc2c(N)nn3c(N)c(C#N)c(-c4ccc(F)cc4)nc23)cc1` showed a growth of 46.7%.
Work on `Oc1ccc(Cl)c(Nc2ncnc3c2cnn3CC(Cl)c2ccc(Br)cc2)c1` (stereo not given) yielded a growth of 26.2%.
For `O=C(Cc1c(-c2ccccc2[N+](=O)[O-])n(-c2ncnc3c2c(-c2ccccc2)c(-c2ccccc2)n3Cc2ccccc2)[nH]c1=O)c1ccc(Cl)c(Cl)c1`, the growth was -23.5% (active).
For `Cc1[nH]nc2ccc3nc(-c4cnn(CCO)c4)c4c(c3c12)CCCC4`, the growth was -0.783% (active).
`Nc1nn2c(-c3cc4cc(Br)ccc4oc3=O)ccnc2c1N=Nc1ccc(Br)cc1` was tested, and the growth was 39%.
`COc1cc(C2CC(c3ccc(S(=O)(=O)NCCNc4nc(N(C)C)nc(N5CCOCC5)n4)cc3)=Nc3c(N)nc(N)nc3N2)cc(OC)c1OC` (stereo not given) gave a growth of 95.4%.
With `COc1sc(/C=N/NC(=O)c2[nH]c3ccc(Br)cc3c2-c2ccccc2)cc1Cl` the growth was -6.37% (active).
With `Cn1cc(-c2cc3nc(-c4c[nH]c5ccccc45)cc(N)n3n2)c2ccccc21` the growth was -53.9% (active).
`O=C(N/N=C/c1ccc(B(O)O)s1)c1[nH]c2ccc(Br)cc2c1-c1ccccc1` was tested, and the growth was -95.9% (active).
For `Cc1cccc(/C=C/c2ccc(NC(=S)NCCCCN(C)C)cc2)c1`, the growth was -83.5% (active).
For `Cn1cc(-c2cc(N)n3nc(-c4c[nH]c5ccccc45)cc3n2)c2cc(Cl)ccc21`, the growth was -83.2% (active).
In the case of `COc1cc(C=O)ccc1Oc1nc(Nc2ccc(F)cc2)nc(N(C)C)n1`, the growth is reported as 36.4% and 53.5%.
With `COc1ccc(-c2nc3ccc(-c4nnc(SCc5ccccc5)o4)cc3[nH]2)cc1OC` the growth was 44.1%.
`CSc1ccc(OCc2nc3ccccc3n2-c2cccc(NS(C)(=O)=O)c2)cc1` was tested, and the growth was 110% and 98.2%.
With `COc1cccc2nc(Nc3cccc(NC(=O)c4ccc(CN5CCN(C)CC5)c(C(F)(F)F)c4)c3)ccc12` the growth was -97.2% (active).
`Cc1cc(C)c2[nH]c(=O)c(C(c3nnnn3Cc3ccc4c(c3)OCO4)N3CCN(C)CC3)cc2c1` (stereo not given) was tested, and the growth was 113%.
For `N#CC1=C(c2ccco2)Nc2c(c(-c3ccccc3)nn2-c2ccccc2)C12C(=O)Nc1ccc(Br)cc12` (stereo not given), the growth was 66.6%.
Compound `COc1ccc(N=Nc2c(N)nn3c(N)c(C#N)c(-c4ccc(C)cc4)nc23)cc1` has a growth of 32.4%.
For `CS(=O)(=O)Nc1cncc(-c2ccc3ncnc(NCc4ccccc4)c3c2)c1`, the growth was -34% (active).
Work on `COC(=O)c1cc(C(C)=O)n2c3ccccc3c3ccccc3c12` yielded a growth of 65.8%.
In the case of `CS(=O)(=O)Nc1cc(-c2ccc3ncnc(Nc4ccc(OCc5cccnc5)c(Cl)c4)c3c2)cnc1Cl`, the growth is reported as -81.3% (active).
With `O=C(c1ccc(Cl)cc1)C1[C@H](c2ccccc2Cl)[C@@H](c2ccccc2)NC12C(=O)Nc1ccc(Br)cc12` (stereo not given in full) the growth was -83.2% (active).
`O=C(CSc1nc2ccccc2c(=O)[nH]1)Nc1ccccc1C(=O)O` gave a growth of 92.5%.
For `Fc1cccc(CNc2nc(SCCN3CCOCC3)nc3c2cnn3CC(Cl)c2ccc(Br)cc2)c1` (stereo not given), the growth was 3.38% (active).
In the case of `C=CC[n+]1cccc2c3ccccc3ccc21`, the growth is reported as -9.82% (active).
`CC(C)(C)OC(=O)N1CCC2(CC1)Oc1ccccc1[C@H]1CC(c3ccc(Br)cc3)=NN12` showed a growth of 67.7%.
`Nc1nnc(CS(=O)(=O)c2ccccc2)s1` was tested, and the growth was 111%.
`COC(=O)c1c(C(=O)OC)c2ccc3c4ccccc4ccc3n2c1C(=O)OC` gave a growth of 89.6%.
In the case of `Oc1cncc(-c2ccc3ncnc(N4CCc5cc(F)c(Cl)cc54)c3c2)c1`, the growth is reported as 48.2%.
With `Cc1ccc(C2CC(c3ccc(S(=O)(=O)NCCNc4nc(N(C)C)nc(N5CCOCC5)n4)cc3)=Nc3c(N)nc(N)nc3N2)cc1` (stereo not given) the growth was 24.2%.
`Fc1ccc(Nc2nnc(-c3c[nH]c4ccccc34)o2)cc1` showed a growth of 32.6%.
Work on `CCOC(=O)/C(F)=C/C1CC1C1CCN(C(=O)OC(C)(C)C)CC1` (stereo not given) yielded a growth of 94.8%.
In the case of `COc1ccc(Nc2ncnc3sc4c(c23)CCN(Cc2ccccc2)C4)cc1`, the growth is reported as 56.6%.

— PubChem BioAssay (NCI)
